Measured values: ChEMBL document CHEMBL3988442, “University of Dundee, Small-Polar-MMV Screening Library” (2021)
Hit rate of the full screen: of about 48,000 compounds, about 13,000 (27%) showed an effect of 50% or more. The list shows a part of the results.

tested on: Wolbachia pipientis; test: Anti-Wolbachia Cell-Based Screen; format: functional; set-up: scale not given: in the data most compounds retested in dose-response had high values; conditions: 5 µM

Structure (SMILES) | Percent Effect
O=C1CC2(CCN(C(=O)c3cccc(Cl)c3)CC2)CN1 | -6.217%
c1ccc(C2CN(CCc3ccncc3)CCO2)cc1 (stereo unspecified) | 114.6%
CCN1CCCC(O)(CNCc2ccc3c(c2)OCO3)C1 (stereo unspecified) | -9.558%
CC(C)N1CCCC(CCCc2ccccn2)(C(=O)O)C1 (stereo unspecified) | -10.26%
Cc1oc(CNC(=O)Cc2ccc3ccccc3c2)cc1C(=O)O | -0.3002%
O=C(c1ccoc1)N1CCC(NCc2cccnc2)CC1 | -13.71%
Fc1cc(CNCc2ccc3c(c2)CCO3)ccc1N1CCOCC1 | 14.1%
O=C(O)C(F)(F)F.c1ccc(OC2COC3(CCN(Cc4ccccn4)CC3)C2)cc1 (stereo unspecified) | -3.872%
Cc1cnc(CN(C)C2CCN(CC(=O)Nc3nncs3)C2)o1.O=C(O)C(F)(F)F (stereo unspecified) | 3.209%
Cc1nn(C)c(Cl)c1C1CCCN1C(=O)c1cccc(C#N)c1 (stereo unspecified) | 117.2%
CC(C)N(C)CC(=O)N1CCCC(n2ccnc2)C1 (stereo unspecified) | -10.62%
O=C(O)CN1CCC2(CCc3ccccc32)CC1 | -5.092%
CC1(C)CN(S(=O)(=O)N2CCCC2)CC1c1ccccc1 (stereo unspecified) | -16.61%
CCC(C)(NCC(=O)Nc1nc(C)cs1)c1nc(C)cs1 (stereo unspecified) | -9.944%
O=C(CN1CCCC1)N1CCCC(CNS(=O)(=O)Cc2ccccc2)C1 (stereo unspecified) | 16.47%
CCC(C)NC(=O)c1ccc(-c2ccco2)[nH]c1=O (stereo unspecified) | 3.717%
CCOCC1CN(CCOc2ccc(Cl)cc2)Cc2c1cnn2C.O=C(O)C(F)(F)F.O=C(O)C(F)(F)F (stereo unspecified) | -5.642%
Cc1cc(C)c2c(c1)C(CC(=O)O)C(=O)N2 (stereo unspecified) | 1.764%
CC(C)n1c(=O)c2sccc2n(CC(=O)Nc2ccccc2)c1=O | 126.1%
CCN1CC(C(=O)NCc2cccnc2-n2cccn2)CC1=O (stereo unspecified) | 124.7%
COc1cc(Br)c(CNC2CCCNC2=O)cc1OC.Cl (stereo unspecified) | -7.392%
COC(=O)CN(C(=O)c1ccc(Cl)cn1)c1cccc(F)c1 | -0.7063%
Cn1ccc2c(ccn2CC(=O)Nc2ccc(Br)cc2)c1=O | 150.6%
Cn1nc(C2CCCNC2)c2c(C(=O)NC3CC3)cc(C3CC3)nc21 (stereo unspecified) | 121.4%

Structure (SMILES) | Percent Effect
Cc1ccnc(N2CCCC(c3nccn3C(C)C)C2)n1 (stereo unspecified) | 2.014%
CC(=O)N1CCCN(C(=O)NCCc2cc(Cl)cc(Cl)c2)CC1 | 8.517%
CCN(C(=O)NCc1ccc(C)cc1OC)C(C)c1cccnc1 (stereo unspecified) | 2.223%
Cc1nn(C)c(C)c1OCC(=O)N1CCCC1 | -17.38%
COCCC1(CNC(=O)NCC2CCC2)CCC1 | -13.86%
CN(C)C(=O)C1CN(Cc2nccs2)CCN(S(C)(=O)=O)C1 (stereo unspecified) | 115%
O=C(c1cc(Br)ccc1-n1cnnn1)N1CCCC1 | 113.6%
CC[C@@H]1N(Cc2ccc(F)cc2)CCC[C@]12CCC(=O)N2C.O=C(O)C(F)(F)F | 88.6%
COc1cccc2ccc(CN3CCN(c4ncccn4)CC3)nc12 | -3.273%
CC(C1CCN(Cc2ccccc2OC(F)F)CC1)N1CCOCC1 (stereo unspecified) | 23.13%
CCc1n[nH]c(C(=O)N2CCC3(CCCN(CCOC)C3=O)C2)c1C (stereo unspecified) | 116.4%
Cc1cccc(Nc2c(C#N)c(=O)n(C)c(=O)n2C)c1 | -3.383%
CN1C[C@@H]2CN(Cc3ccsc3)CCC[C@]2(C(=O)O)C1.O=C(O)C(F)(F)F.O=C(O)C(F)(F)F | 3.355%
Cc1ccnc(NCc2cccc(OCCN3CCOCC3)c2)n1 | 10.24%
CCN(CC1CCCO1)C(=O)Nc1cccc(N2CCOCC2)c1 (stereo unspecified) | -20.72%
COc1ncc(CN2CCC3(CCCN(CC4CCCCC4)C3)C2)cn1 (stereo unspecified) | 96.23%
O=C(Cc1cccc(F)c1F)NC1COc2ccccc2C1=O (stereo unspecified) | 2.844%
CC(C)c1nccn1-c1cccc(C2CCCN(S(=O)(=O)N(C)C)C2)n1 (stereo unspecified) | 123.6%
COc1ccc(Oc2cccnc2)cc1CN1CCCC1 | 40.81%
CCc1noc(CN(CC(=O)N2CCCCC2)c2ccc(C)cc2)n1 | 0.4396%
Cc1ccc(-c2cc(C)nc(C3CCCN3S(C)(=O)=O)n2)cc1 (stereo unspecified) | 112.5%
O=C(N[C@@H]1C[C@H]2CC[C@@H]1C2)C1(Oc2ccc(Cl)cc2)CCNCC1 | 5.083%
CC1=Nc2c(c(O)nn2C(C)C)C(c2cnn(C)c2)S1 (stereo unspecified) | 103.6%
Cc1nc(-c2ccsc2)ccc1C(=O)O | -6.285%

Structure (SMILES) | Percent Effect
Cc1ccccc1CN(Cc1ccccn1)C(=O)CNS(C)(=O)=O | -13.04%
CC(c1ccccc1F)N(CC(N)=O)C1CC1 (stereo unspecified) | 1.619%
CC(=O)c1cccc(NC(=O)NCCOCC2CC2)c1 | 4.489%
CS(=O)(=O)Nc1cccc(CNC(=O)CCC(=O)c2cccs2)c1 | 1.298%
Cc1nn(C)c2c(NCc3ccccc3F)nc(C3CC3)nc12 | -10.39%
Cn1c2c(c(=O)n1C)CN(S(=O)(=O)c1cccs1)CCC2 | -5.821%
CC(Cn1cccn1)NC(=O)NCc1ccc(C(N)=O)cc1 (stereo unspecified) | 167.3%
CC(C)N1CCN(S(=O)(=O)c2ncn(C)c2Cl)CC1 | 22.53%
Cc1nn(-c2ccccc2)c(C)c1CC(=O)NC1CC(=O)N(C)C1 (stereo unspecified) | 10.3%
COCCOC1CCN(C(C(=O)O)c2c(Cl)cccc2OC)CC1 (stereo unspecified) | 87.97%
O=C1CCN(C(=O)CCc2ccc(Cl)cc2Cl)CCN1 | 106.4%
COc1c(CNCCC(=O)Nc2cccc(C)n2)c(C)nn1C | 6.6%
CCC(=O)NC1CCCN(Cc2ccc(-n3ccnc3)cc2)C1 (stereo unspecified) | 12%
CCS(=O)(=O)N1C[C@H]2CN(Cc3cccnc3)C(=O)[C@H]2C1.O=C(O)C(F)(F)F | -7.035%
O=C(NCCCOCC1CC1)Nc1ccc(F)cc1 | 3.334%
O=S1(=O)CCC(c2nc(-c3cccc(Br)c3)no2)C1 (stereo unspecified) | -8.148%
COCCO[C@@H]1CCN(C(=O)c2ccc[nH]2)[C@H]1Cc1cnn(C)c1 | -18.74%
Cc1noc(C2CN(S(C)(=O)=O)Cc3ccnn3C2)n1 (stereo unspecified) | -9.743%
CCN1CCCCC1C(=O)N1CCC(OC2CCCC2)CC1 (stereo unspecified) | 102.5%
CC1CN(c2ccc(CNC(=O)c3ccn(C)c(=O)c3)cn2)CCO1 (stereo unspecified) | -2.154%
Cc1[nH]c2ccccc2c1-c1ccnc(N[C@@H](C)CO)n1 | 114.9%
Cc1nnc(NC(=O)NCc2cc(F)cc(F)c2)s1 | 4.254%
Cc1c(Cl)cccc1NC(=O)CCNc1ccc(C#N)cn1 | 0.2076%
Cc1nn(C)c(Cl)c1C1CCCN1C(=O)c1nccnc1N (stereo unspecified) | -5.243%

Structure (SMILES) | Percent Effect
COC(=O)Nc1cccc(C(=O)N(C)Cc2cccc(O)c2)c1 | 89.16%
OC1(CN2CCOC(Cn3cccn3)C2)CCCCC1 (stereo unspecified) | 99.61%
O=C(c1cn(CC(=O)N2CCCCCC2)c2ccccc12)C1CC1 | -6.817%
Cn1ccnc1CN1CCC2(CC1)COCCN(S(C)(=O)=O)C2.O=C(O)C(F)(F)F | 104.9%
CSc1ccc(C(CNC(C)=O)N2CCc3sccc3C2)cc1 (stereo unspecified) | 95.64%
CC(Cn1ccnc1)NC(=O)C1(c2ccc3c(c2)OCCO3)CCCC1 (stereo unspecified) | 6.008%
CN1CCc2c(c(COc3cncnc3)nn2CC2CC2)C1.O=C(O)C(F)(F)F | -14.06%
O=C1CO[C@H]2CN(S(=O)(=O)c3ccccc3)C[C@H]2N1Cc1ccccc1 | -0.9845%
CCCn1ncc(-c2ccnc(N[C@@H]3C[C@@H]4CC[C@H]3C4)n2)c1C | -16.18%
COc1ccnc(CN2CCC(O)(c3ccc(C)cn3)CC2)c1OC | -7.822%
CCCN(CC)C(=O)c1cc(Cn2c(C)nc3ccccc32)[nH]n1 | 146%
O=C(N[C@@H]1CCN(c2nccc3ccccc23)C[C@H]1O)c1cnccn1 | -5.026%
Cc1cncc(C(=O)N2CCC3(CC2)NC(=O)CC3c2ccccc2)c1.O=C(O)C(F)(F)F (stereo unspecified) | -43.74%
O=C1CC(NCc2ccc(Cl)s2)CN1Cc1cccc(F)c1 (stereo unspecified) | 20.87%
Cc1cccc(S(=O)(=O)N2CSCC2C(=O)NC(C)(C)C)c1 (stereo unspecified) | -10.25%
CCOCC1CN(CCN2CCCCC2)Cc2cnn(C)c21.O=C(O)C(F)(F)F.O=C(O)C(F)(F)F.O=C(O)C(F)(F)F (stereo unspecified) | 3.922%
CCC(O)CNc1ccc(-c2nc(CC(C)C)no2)cn1 (stereo unspecified) | -5.208%
COC[C@@H]1CCCN1C(=O)c1cc(-c2cccc(OC)c2)n[nH]1 | -18.68%
O=C(NCCSCc1ccc(Br)s1)C1CCCN(C(=O)c2cccs2)C1 (stereo unspecified) | -11.8%
CCC(C(=O)N(Cc1ccccn1)C1CCCCC1)n1cccn1 (stereo unspecified) | 5.317%
Cc1nc(C2CCCN(C(=O)CN3CCCNC3=O)C2)sc1C (stereo unspecified) | 6.53%
O=C(NCc1cccc(F)c1)Nc1ccn(CCN2CCOCC2)n1 | -19.73%
Cc1ccc(CNC(=O)NCCCn2nc3ccccn3c2=O)s1 | 0.9307%
CO[C@H]1CCN(c2ncccn2)[C@H]1Cc1ccccc1 | 1.779%
